Results taken from PubChem BioAssay AID1159580 (chemical genetic matrix, 2015).
“And” between values parts separate entries of the source, which are not always exact repeats. Identical values can stand only once. The whole screen tested about 5,500 compounds, of which about 2,000 (36%) were called active. Inconclusive results (about 18%) are left out. Rule as the data show it: active = normalized growth mostly below about 0.91 (no sharp cut-off); inconclusive = no clear call, values can overlap the other calls; inactive = mostly above about 0.92. Some of the results follow.

Experiment: chemical genetic growth profiling, strain panel (AID 1159580);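 also: tested at 20 µM; growth read once vehicle control cultures reached saturation at 30 °C; 1 = growth at the plate median or of vehicle wells; lower values mean less growth of the strain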
Settings: growth OD

Measured: normalized growth

CC(CN(C)C)CN1c2ccccc2CCc2ccccc21 (stereo not given)
inactive: S. cerevisiae deletion strains, locus YJR066W, strain TOR1, active compounds read low 0.94 | S. cerevisiae deletion strains, locus YKL009W, strain mrt4, active compounds read low 1 | S. cerevisiae deletion strains, locus YKL068W, active compounds read low 1.01 | S. cerevisiae deletion strains, locus YKL085W, strain MDH1 (second series), active compounds read low 1.02 | S. cerevisiae deletion strains, locus YKL085W, strain MDH1, active compounds read low 1.02 | S. cerevisiae deletion strains, locus YKL160W, strain elf1, active compounds read low 0.978 | S. cerevisiae deletion strains, locus YKL190W, strain CNB1, active compounds read low 1.02 | S. cerevisiae deletion strains, locus YKR001C, strain vps1, active compounds read low 1.02 | S. cerevisiae deletion strains, locus YKR026C, strain gcn3, active compounds read low 0.991 | S. cerevisiae deletion strains, locus YKR091W, strain srl3, active compounds read low 0.977 | S. cerevisiae deletion strains, locus YLL001W, strain dnm1, active compounds read low 0.989 | S. cerevisiae deletion strains, locus YLL026W, active compounds read low 0.979 | S. cerevisiae deletion strains, locus YLL041C, strain sdh2, active compounds read low 0.965 | S. cerevisiae deletion strains, locus YLR027C, strain aat2, active compounds read low 0.974 | S. cerevisiae deletion strains, locus YLR039C, strain RIC1, active compounds read low 1.13 | S. cerevisiae deletion strains, locus YLR058C, strain SHM2, active compounds read low 1.01 | S. cerevisiae deletion strains, locus YLR102C, strain apc9, active compounds read low 1.02 | S. cerevisiae deletion strains, locus YLR113W, strain HOG1, active compounds read low 0.994 | S. cerevisiae deletion strains, locus YLR221C, strain rsa3, active compounds read low 0.982 | S. cerevisiae deletion strains, locus YLR258W, strain gsy2, active compounds read low 0.984 | S. cerevisiae deletion strains, locus YLR262C, strain YPT6 (second series), active compounds read low 1.01 | S. cerevisiae deletion strains, locus YLR262C, strain YPT6, active compounds read low 1.12 | S. cerevisiae deletion strains, locus YLR268W, strain sec22, active compounds read low 1.02 | S. cerevisiae deletion strains, locus YLR320W, strain mms22, active compounds read low 0.947 | S. cerevisiae deletion strains, locus YLR330W, strain CHS5, active compounds read low 1.01 | S. cerevisiae deletion strains, locus YLR342W, strain FKS1 (second series), active compounds read low 1.04 | S. cerevisiae deletion strains, locus YLR342W, strain FKS1, active compounds read low 0.976 | S. cerevisiae deletion strains, locus YLR357W, strain rsc2, active compounds read low 0.967 | S. cerevisiae deletion strains, locus YLR370C, strain arc18, active compounds read low 0.977 | S. cerevisiae deletion strains, locus YLR371W, strain rom2, active compounds read low 1.01 | S. cerevisiae deletion strains, locus YLR384C, strain iki3, active compounds read low 0.979 | S. cerevisiae deletion strains, locus YLR418C, strain cdc73, active compounds read low 1.02 | S. cerevisiae deletion strains, locus YML016C, strain PPZ1, active compounds read low 1.01 | S. cerevisiae deletion strains, locus YML032C, strain rad52, active compounds read low 1.01 | S. cerevisiae deletion strains, locus YML120C, strain ndi1, active compounds read low 0.971 | S. cerevisiae deletion strains, locus YML124C, strain tub3, active compounds read low 1.02 | S. cerevisiae deletion strains, locus YMR058W, strain fet3, active compounds read low 0.971 | S. cerevisiae deletion strains, locus YMR078C, strain ctf18, active compounds read low 1.01 | S. cerevisiae deletion strains, locus YMR125W, strain sto1, active compounds read low 0.973 | S. cerevisiae deletion strains, locus YMR129W, active compounds read low 0.981 | S. cerevisiae deletion strains, locus YMR205C, strain PFK2, active compounds read low 0.97 | S. cerevisiae deletion strains, locus YMR223W, strain ubp8, active compounds read low 1.02 | S. cerevisiae deletion strains, locus YMR231W, strain pep5, active compounds read low 0.984 | S. cerevisiae deletion strains, locus YMR263W, strain SAP30, active compounds read low 1 | S. cerevisiae deletion strains, locus YMR307W, strain GAS1, active compounds read low 1.05 and 1 | S. cerevisiae deletion strains, locus YNL067W, strain RPL9B, active compounds read low 1.01 | S. cerevisiae deletion strains, locus YNL071W, strain lat1, active compounds read low 0.963 | S. cerevisiae deletion strains, locus YNL128W, strain TEP1, active compounds read low 1.03 and 1.02 | S. cerevisiae deletion strains, locus YNL175C, strain NOP13, active compounds read low 1.01 | S. cerevisiae deletion strains, locus YNL183C, strain NPR1, active compounds read low 0.936 | S. cerevisiae deletion strains, locus YNL197C, strain WHI3, active compounds read low 1.02 | S. cerevisiae deletion strains, locus YNL209W, strain ssb2, active compounds read low 0.98 | S. cerevisiae deletion strains, locus YNL224C, strain SQS1, active compounds read low 1.01 | S. cerevisiae deletion strains, locus YNL233W, strain BNI4, active compounds read low 0.998 | S. cerevisiae deletion strains, locus YNL248C, strain rpa49, active compounds read low 0.988 | S. cerevisiae deletion strains, locus YNL250W, strain rad50, active compounds read low 1.03 | S. cerevisiae deletion strains, locus YNL271C, strain bni1, active compounds read low 1.02 | S. cerevisiae deletion strains, locus YNL298W, strain CLA4, active compounds read low 1.02 | S. cerevisiae deletion strains, locus YNL307C, strain MCK1, active compounds read low 1.03 | S. cerevisiae deletion strains, locus YNL322C, strain KRE1 (second series), active compounds read low 0.966 | S. cerevisiae deletion strains, locus YNL322C, strain KRE1, active compounds read low 1.01 | S. cerevisiae deletion strains, locus YNR049C, strain mso1, active compounds read low 0.977 | S. cerevisiae deletion strains, locus YNR052C, strain pop2, active compounds read low 1.02 | S. cerevisiae deletion strains, locus YOL006C, strain TOP1, active compounds read low 0.976 | S. cerevisiae deletion strains, locus YOL012C, strain htz1 1.63 | S. cerevisiae deletion strains, locus YOL147C, strain pex11, active compounds read low 1.02 | S. cerevisiae deletion strains, locus YOR001W, strain rrp6, active compounds read low 0.979 | S. cerevisiae deletion strains, locus YOR061W, strain CKA2, active compounds read low 1.01 | S. cerevisiae deletion strains, locus YOR069W, strain VPS5, active compounds read low 1.01 | S. cerevisiae deletion strains, locus YOR070C, strain gyp1, active compounds read low 1.01 | S. cerevisiae deletion strains, locus YOR080W, strain dia2, active compounds read low 0.971 | S. cerevisiae deletion strains, locus YOR083W, strain WHI5 (second series), active compounds read low 1.05 | S. cerevisiae deletion strains, locus YOR083W, strain WHI5, active compounds read low 0.976 | S. cerevisiae deletion strains, locus YOR106W, strain vam3, active compounds read low 0.939 | S. cerevisiae deletion strains, locus YOR136W, strain idh2, active compounds read low 1.02 | S. cerevisiae deletion strains, locus YOR144C, strain elg1, active compounds read low 1.02 | S. cerevisiae deletion strains, locus YOR184W, strain ser1, active compounds read low 1.04 | S. cerevisiae deletion strains, locus YOR231W, strain MKK1, active compounds read low 0.983 | S. cerevisiae deletion strains, locus YOR265W, strain rbl2, active compounds read low 0.97 | S. cerevisiae deletion strains, locus YOR270C, strain vph1, active compounds read low 0.897 | S. cerevisiae deletion strains, locus YOR290C, strain snf2, active compounds read low 0.927 | S. cerevisiae deletion strains, locus YOR316C, strain cot1, active compounds read low 1.02 | S. cerevisiae deletion strains, locus YPL051W, strain arl3, active compounds read low 0.972 | S. cerevisiae deletion strains, locus YPL055C, strain LGE1, active compounds read low 1.01 | S. cerevisiae deletion strains, locus YPL078C, strain atp4, active compounds read low 0.961 | S. cerevisiae deletion strains, locus YPL106C, strain sse1, active compounds read low 0.956 | S. cerevisiae deletion strains, locus YPL240C, strain hsp82, active compounds read low 0.978 | S. cerevisiae deletion strains, locus YPL241C, strain CIN2, active compounds read low 1.01 and 1 | S. cerevisiae deletion strains, locus YPL256C, strain CLN2, active compounds read low 0.981 | S. cerevisiae deletion strains, locus YPR119W, strain clb2, active compounds read low 1.02 | S. cerevisiae deletion strains, locus YPR141C, strain kar3, active compounds read low 1.01 | S. cerevisiae deletion strains, locus YPR163C, strain tif3, active compounds read low 1.02 | S. cerevisiae deletion strains, locus YPR167C, strain met16, active compounds read low 1.02 | S. cerevisiae deletion strains, strain wtn01, active compounds read low 1.02 | S. cerevisiae strains, strain wild type, active compounds read low 1
